From ChEMBL document CHEMBL3988442, “University of Dundee, Small-Polar-MMV Screening Library” (2021)

These molecules were tested against AMP-activated protein kinase, AMPK (Homo sapiens) (UniProt P54646+O43741+P54619+Q9UGJ0+Q9Y478+Q13131+Q9UGI9) (assay: AMP-dependent Kinase enzyme assay. An in vitro enzyme assay that detects ADP turnover that is directly proportional to AMPK activity. This uses naive AMPK that is activated during the assay with MK-8722). Conditions: 30 µM.
Format: functional
Set-up: scale not given: direction of the effect not stated beside the values

Row | SMILES | Percent Effect [%]
1 | CN(Cc1csc(-c2cccs2)n1)Cc1ncccc1C(=O)O | -1.78
2 | O=C(Cc1ccccc1O)NC1CCCN(c2ccccc2F)C1=O (centres undefined) | 8.51
3 | C[C@@H]1CN(Cc2cc3ccccc3n2C)CC[C@@]1(O)C1CC1 | 14.8
4 | CCN(CC)c1ncccc1CNCc1ccc(-c2ccn[nH]2)s1 | 1.23
5 | CC(C)COc1cncc(N2CCCN(CC(F)(F)F)CC2)n1 | 3.81
6 | O=C(C1CC(c2ccccc2)=NO1)N1CCCCc2ccccc21 (centres undefined) | 4.65
7 | O=C(CCN1CCCCO1)N1CC[C@H](O)[C@@H](O)C1 | -7.38
8 | Cc1cc(NCCNc2cccnc2)nc(-c2ccccc2O)n1 | 19.9
9 | CCC[C@@H]1CN(Cc2ccc(C(F)(F)F)nc2)C[C@H]1NS(C)(=O)=O | 4.44
10 | O=C(NCc1cccnc1N1CCCCC1)c1ccc2[nH]nnc2c1 | -9.59
11 | CCc1nnc(CNC(=O)CCC2CCCCN2C)s1 (centres undefined) | -10.9
12 | COC(=O)C(NC(=O)c1cc(F)cc(F)c1)c1cccnc1 (centres undefined) | 2.18
13 | CNC(=O)c1noc(CN2CC[C@](C)(O)[C@H](C)C2)n1 | -4.9
14 | Cc1ccc(CN2CCS(=O)(=O)C(C)(C)C2)cc1C | -0.279
15 | CN(Cc1csc(-c2cccs2)n1)Cc1cccnc1N | 3.93
16 | CCc1ncc2c(n1)CN(c1cc(NC3CC3)nc(N)n1)C2 | -118
17 | CCCOC1CCCN(c2ncnc3c2CCN(C(=O)C2CC2)C3)C1 (centres undefined) | 3.46
18 | CN(CCc1ccncc1)CCc1nccs1 | 1.48
19 | CCn1cnnc1CNC(=O)N1CCOC(c2ccc(F)cc2)C1 (centres undefined) | -5.45
20 | CC(C)O[C@H]1CN(C(=O)CCN2CCCCO2)C[C@@H]1O | -7.14

Row | SMILES | Percent Effect [%]
21 | c1cnc(N2CCC(OCC3CCCCO3)CC2)nc1 (centres undefined) | 2.8
22 | COCC1(C(=O)N[C@H]2CN(c3nnc(C)s3)C[C@@H]2C2CC2)CCC1 | 9.28
23 | NC(=O)NC1CCN(Cc2ccc3c(c2)CCC3)CC1 | 2.24
24 | O=C(NC1CCCN(Cc2c(F)cccc2F)C1)c1cnccn1 (centres undefined) | 6.06
25 | O=C(NCC1CCOC1)c1cc(-c2ccc(F)cc2)[nH]n1 (centres undefined) | -0.741
26 | Cc1cc(C)n(CCCN(C)c2cc(C3CC3)ncn2)n1 | 6.65
27 | CCOc1ccc(Br)cc1S(=O)(=O)N(CC)Cc1ccc(N(C)C)cc1 | -7.47
28 | CCC1c2ccccc2CCN1CCCS(C)(=O)=O (centres undefined) | -1.94
29 | Nc1cc(N2CCC(c3cc(Cc4ccccc4)n[nH]3)CC2)ccn1 | -5.64
30 | Cc1ncc(C(=O)N2CCOC(C(=O)N3CCCCCC3)C2)c(C)n1 (centres undefined) | -3.31
31 | CN1CCCCC1(C)C(=O)N1CCC(c2ccccn2)CC1 (centres undefined) | -3.58
32 | CCOc1ccccc1CCC(=O)Nc1c(C)nn(C)c1C | 8.9
33 | CCCc1ccc(CN2CCC3(CC2)CNC(=O)C3)o1 | 18.2
34 | CC(C)(C)c1ccc(C(=O)NCCCNC(=O)c2cnccn2)cc1 | 8.31
35 | CN(Cc1ccc(C#N)cc1)C(=O)c1ccn(C)c(=O)c1 | 5.01
36 | O=C(O)c1cn(CC2CCCN(c3ccc4ccccc4n3)C2)nn1 (centres undefined) | -0.883
37 | Cc1ccccc1CCC(=O)N1CCc2ncnc(NCCO)c2CC1 | 0.622
38 | Cc1ccc(-c2nnn(CCN3C(=O)CCC3=O)n2)cc1 | -8.21
39 | NC(=O)CN1CCC(C(=O)NCC(O)c2cccc(F)c2)CC1 (centres undefined) | -5.48
